Drawing on PubChem BioAssay, this text covers inhibition for 18 compounds.

Values joined by “and” are separate entries in the source; they are usually repeats but may differ in a detail not shown here. Equal values may be shown once. More than one record can exist for a structure, and the calls need not agree. Active and inactive are the calls of the source. Unless noted, no stated cut-off is given here; in the data, active means inhibition above about 30%; inactive means the rest.

Usually inhibition stands for the change of the read-out against control, counted positive when it falls.

Assay [1] concerns the target Nuclear receptor coactivator 3 (Homo sapiens) (UniProt Q9Y6Q9). Description: NCOA3 GAL4-fusion reporter inhibition – cell-based, luminescence, quadruplicate, confirmation (AID 588792;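 active means mean inhibition over 43.08%, the solvent-only control mean plus 3 SD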;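 further: 0% = DMSO treated cells and 100% = gossypol at 36 µM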). The following applies: HEK293 GAL4-SRC3 luciferase reporter, at 3.6 µM, stronger effect = higher value. In general terms: Reporter assays use an easily measured gene product as a stand-in for the process of interest.

Assay [2] deals with transactivating tegument protein VP16 (Human herpesvirus 1), Gal4-VP16 luciferase reporter. The experiment in a line: repression of VP16-driven luciferase reporter – cell-based, luminescence, high throughput, counter-screen for SRC3 inhibitor project (AID 588794). The settings on record: mammalian cells, at 3.6 µM, stronger effect = higher value.
The target of assay [3] is Nuclear receptor coactivator 1 (Homo sapiens) (UniProt Q15788). Description: NCOA1 GAL4-fusion reporter inhibition – cell-based, luminescence, quadruplicate, confirmation (AID 588820;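 active means mean inhibition above 46.68%, the untreated control wells mean plus 3 SD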;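 further: 0% = DMSO wells and 100% = gossypol 36 µM treated wells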). The settings on record: HEK293 GAL4-SRC1 luciferase reporter, at 3.6 µM, stronger effect = higher value.
The nature of assay [4]: repression of VP16-driven luciferase reporter – cell-based, luminescence, high throughput, counter-screen for SRC1 inhibitor project (AID 588824; in the data active means inhibition above about 25%). The following applies: cell-based VP16 transactivation luciferase luminescence; at 3.6 µM; stronger effect = higher value.
A short description of assay [5]: StAR promoter reporter inhibitors, counter-screen for LRH-1 inverse agonist project, cell-based, luminescence, high throughput (AID 651611; in the data active means inhibition above about 28%). The following applies: StAR promoter luciferase reporter counterscreen, at 3.6 µM, stronger effect = higher value. (In general: The purpose of a counterscreen is to sort out artefacts and off-target activity.)
Assay [6] has as its target Nuclear receptor subfamily 5 group A member 2 (Homo sapiens) (UniProt O00482). Description: NR5A2 activity suppression in reporter cells – cell-based, luminescence, confirmation (AID 651613; in the data active means inhibition above about 42%;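 further: HEK293T cells co-transfected with LRH-1 and StAR promoter luciferase reporter; 0% = vehicle wells and 100% = parental cells lacking receptor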). The settings on record: cell-based LRH-1 luciferase reporter, inverse agonism; at 3.6 µM; stronger effect = higher value.
The target in assay [7] is Steroidogenic factor 1 (Homo sapiens) (UniProt Q13285). The experiment in a line: inverse agonism at SF1 nuclear receptor – cell-based, luminescence, high throughput, counter-screen for LRH-1 inverse agonist project (AID 651614; in the data active means inhibition above about 44%;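 further: cells cotransfected with StAR promoter reporter and SF1 expression vector; 0% = vehicle on cells with receptor and 100% = vehicle on cells lacking receptor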). The following applies: cell-based SF1 luciferase reporter, at 3.6 µM, stronger effect = higher value.
Assay [8] can be described thus: compounds suppressing VP16-driven luciferase signal – cell-based, luminescence, high throughput, counter-screen for LRH-1 inverse agonist project (AID 651615; in the data active means inhibition above about 33%). The settings on record: Gal4-VP16 luciferase reporter cells, at 3.6 µM, stronger effect = higher value.

Sequence of Nuclear receptor subfamily 5 group A member 2 (Homo sapiens) (O00482 whole entry, looked up): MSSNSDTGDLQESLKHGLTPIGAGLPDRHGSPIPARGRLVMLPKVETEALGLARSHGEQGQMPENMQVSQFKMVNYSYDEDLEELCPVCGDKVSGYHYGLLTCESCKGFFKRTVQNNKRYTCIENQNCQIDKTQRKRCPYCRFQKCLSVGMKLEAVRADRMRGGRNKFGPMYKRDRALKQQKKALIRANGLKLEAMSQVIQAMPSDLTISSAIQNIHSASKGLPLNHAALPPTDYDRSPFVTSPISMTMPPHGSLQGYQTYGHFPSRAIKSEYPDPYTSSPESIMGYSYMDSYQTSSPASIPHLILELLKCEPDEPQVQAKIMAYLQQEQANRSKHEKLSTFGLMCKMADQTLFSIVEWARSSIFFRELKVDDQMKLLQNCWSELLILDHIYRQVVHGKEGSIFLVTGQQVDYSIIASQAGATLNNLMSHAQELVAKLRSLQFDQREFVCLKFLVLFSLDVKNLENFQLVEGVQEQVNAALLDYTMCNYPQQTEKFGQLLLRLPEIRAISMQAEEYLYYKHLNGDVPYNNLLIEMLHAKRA
Sequence of Steroidogenic factor 1 (Homo sapiens) (Q13285 whole entry, looked up, the tested form may be a part): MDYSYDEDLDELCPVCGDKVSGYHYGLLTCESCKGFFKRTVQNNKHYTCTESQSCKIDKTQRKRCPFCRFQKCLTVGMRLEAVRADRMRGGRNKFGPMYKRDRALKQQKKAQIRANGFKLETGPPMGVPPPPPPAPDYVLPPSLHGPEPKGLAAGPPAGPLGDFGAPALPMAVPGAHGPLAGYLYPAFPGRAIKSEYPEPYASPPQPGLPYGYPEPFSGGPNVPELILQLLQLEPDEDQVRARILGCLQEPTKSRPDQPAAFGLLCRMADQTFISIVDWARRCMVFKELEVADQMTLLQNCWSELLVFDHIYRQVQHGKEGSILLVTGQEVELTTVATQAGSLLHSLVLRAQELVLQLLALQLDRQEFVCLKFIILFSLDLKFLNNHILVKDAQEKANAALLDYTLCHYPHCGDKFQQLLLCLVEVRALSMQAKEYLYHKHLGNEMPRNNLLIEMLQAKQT
Sequence of Nuclear receptor coactivator 3 (Homo sapiens) (Q9Y6Q9 whole entry, looked up, the tested form may be a part): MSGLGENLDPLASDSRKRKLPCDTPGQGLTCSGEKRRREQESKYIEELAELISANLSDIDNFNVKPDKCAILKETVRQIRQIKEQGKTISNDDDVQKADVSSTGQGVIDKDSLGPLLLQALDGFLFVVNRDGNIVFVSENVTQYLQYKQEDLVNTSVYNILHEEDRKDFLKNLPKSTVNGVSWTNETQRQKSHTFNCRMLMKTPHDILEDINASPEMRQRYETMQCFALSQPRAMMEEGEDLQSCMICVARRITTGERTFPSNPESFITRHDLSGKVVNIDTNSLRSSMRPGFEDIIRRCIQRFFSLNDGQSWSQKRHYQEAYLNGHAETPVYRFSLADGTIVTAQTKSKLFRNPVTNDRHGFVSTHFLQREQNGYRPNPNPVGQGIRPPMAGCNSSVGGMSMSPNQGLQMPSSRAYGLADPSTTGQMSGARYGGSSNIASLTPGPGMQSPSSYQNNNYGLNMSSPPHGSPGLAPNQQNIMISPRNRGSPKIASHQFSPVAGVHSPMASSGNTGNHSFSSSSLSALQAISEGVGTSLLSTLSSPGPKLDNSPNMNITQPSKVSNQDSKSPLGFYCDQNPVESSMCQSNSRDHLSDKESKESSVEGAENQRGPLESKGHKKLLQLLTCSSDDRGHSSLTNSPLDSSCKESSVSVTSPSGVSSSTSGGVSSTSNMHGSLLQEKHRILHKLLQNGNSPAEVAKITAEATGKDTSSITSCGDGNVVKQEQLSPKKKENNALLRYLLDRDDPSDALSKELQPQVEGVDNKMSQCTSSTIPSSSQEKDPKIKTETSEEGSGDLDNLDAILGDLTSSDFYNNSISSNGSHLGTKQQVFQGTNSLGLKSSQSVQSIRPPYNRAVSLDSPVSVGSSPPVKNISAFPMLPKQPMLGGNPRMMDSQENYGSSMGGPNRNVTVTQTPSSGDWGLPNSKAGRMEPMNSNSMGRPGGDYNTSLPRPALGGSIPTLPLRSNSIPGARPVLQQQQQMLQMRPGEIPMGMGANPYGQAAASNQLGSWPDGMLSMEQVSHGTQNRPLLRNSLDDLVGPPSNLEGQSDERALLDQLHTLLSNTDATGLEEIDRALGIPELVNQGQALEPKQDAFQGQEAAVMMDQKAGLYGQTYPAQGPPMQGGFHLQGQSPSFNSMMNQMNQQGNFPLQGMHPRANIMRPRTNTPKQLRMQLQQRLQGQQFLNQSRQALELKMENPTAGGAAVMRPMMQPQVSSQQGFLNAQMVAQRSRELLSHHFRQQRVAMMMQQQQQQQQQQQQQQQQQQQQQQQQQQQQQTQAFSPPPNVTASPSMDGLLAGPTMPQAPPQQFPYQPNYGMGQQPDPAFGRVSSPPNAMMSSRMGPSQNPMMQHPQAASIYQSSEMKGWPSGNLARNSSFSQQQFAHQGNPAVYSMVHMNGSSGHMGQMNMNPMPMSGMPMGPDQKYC
Sequence of Nuclear receptor coactivator 1 (Homo sapiens) (Q15788 whole entry, looked up, the tested form may be a part): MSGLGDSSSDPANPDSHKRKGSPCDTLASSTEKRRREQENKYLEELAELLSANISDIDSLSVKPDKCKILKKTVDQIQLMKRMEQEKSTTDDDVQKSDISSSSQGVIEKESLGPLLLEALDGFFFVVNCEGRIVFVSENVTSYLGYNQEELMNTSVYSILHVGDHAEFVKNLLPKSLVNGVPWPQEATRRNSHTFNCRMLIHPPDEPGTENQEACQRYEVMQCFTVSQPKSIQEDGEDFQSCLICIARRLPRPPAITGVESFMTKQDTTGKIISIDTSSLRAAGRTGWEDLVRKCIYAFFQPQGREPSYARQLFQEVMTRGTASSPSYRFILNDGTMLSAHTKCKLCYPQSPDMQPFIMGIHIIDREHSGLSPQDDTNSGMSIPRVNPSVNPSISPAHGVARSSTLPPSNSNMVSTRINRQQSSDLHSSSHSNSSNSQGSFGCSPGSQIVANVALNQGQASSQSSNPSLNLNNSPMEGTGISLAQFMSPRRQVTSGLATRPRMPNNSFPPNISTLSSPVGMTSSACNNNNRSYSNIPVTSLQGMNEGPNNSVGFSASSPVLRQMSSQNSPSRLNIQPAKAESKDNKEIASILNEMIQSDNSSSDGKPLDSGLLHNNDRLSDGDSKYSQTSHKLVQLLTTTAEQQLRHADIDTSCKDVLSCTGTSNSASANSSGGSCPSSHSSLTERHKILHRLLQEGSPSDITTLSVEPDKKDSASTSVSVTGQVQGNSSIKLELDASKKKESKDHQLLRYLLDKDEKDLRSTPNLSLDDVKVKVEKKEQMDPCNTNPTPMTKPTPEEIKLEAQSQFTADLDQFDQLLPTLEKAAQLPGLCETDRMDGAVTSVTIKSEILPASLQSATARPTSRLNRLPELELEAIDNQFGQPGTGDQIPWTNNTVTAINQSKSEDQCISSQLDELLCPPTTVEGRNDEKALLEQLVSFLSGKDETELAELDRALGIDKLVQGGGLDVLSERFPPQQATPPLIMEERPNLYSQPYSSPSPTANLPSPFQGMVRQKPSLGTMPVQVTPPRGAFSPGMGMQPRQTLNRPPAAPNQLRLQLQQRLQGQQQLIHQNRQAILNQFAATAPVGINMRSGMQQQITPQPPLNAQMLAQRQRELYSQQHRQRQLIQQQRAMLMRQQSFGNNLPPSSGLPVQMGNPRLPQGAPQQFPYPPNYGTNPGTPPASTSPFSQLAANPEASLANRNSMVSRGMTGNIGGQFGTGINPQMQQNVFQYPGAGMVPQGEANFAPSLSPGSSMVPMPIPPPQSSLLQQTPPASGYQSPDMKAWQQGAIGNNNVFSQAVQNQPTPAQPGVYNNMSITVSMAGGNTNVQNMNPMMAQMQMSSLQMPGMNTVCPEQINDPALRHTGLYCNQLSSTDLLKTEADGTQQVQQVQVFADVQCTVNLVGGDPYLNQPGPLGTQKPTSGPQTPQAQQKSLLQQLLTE

Turning to `COc1ccccc1-n1c(-c2ccccc2)c[n+]2c1CCc1ccccc1-2`, the inhibition in assay [1] was 47.9% (active) and 39.9% (inactive); in assay [2], 72.8% (active) and 57.1% (active); in assay [3], 39.1% (inactive) and 29.1% (inactive); in assay [4], 73.8% (active) and 53.7% (active); in assay [5], 58.2% (active) and 36.6% (active); in assay [6], 96.8% (active) and 84.2% (active). Further, the inhibition in assay [7] is 84.2% (active) and 76% (active); in assay [8], 83.9% (active) and 70.9% (active).
Consider `NS(=O)(=O)c1ccc(NC(=O)/C=C/c2ccc3c(c2)OCO3)cc1`, for which the inhibition in assay [1] is 10.8% (inactive); in assay [2] it was 53.6% (active); in assay [3], 17.1% (inactive); in assay [4], 52% (active); in assay [5], 47% (active); in assay [6], 61.7% (active). The values for the inhibition in assay [7] and in assay [8] were 62.2% (active) and 66.2% (active), respectively.
Turning to `CCCCC(=O)NC(c1ccccc1)c1ccc2cccnc2c1O` (centres undefined), the inhibition was 53.3% (active) in assay [1]; 36.9% (active) in assay [2]; 27.8% (inactive) in assay [3]; 29.2% (active) in assay [4]; 60.3% (active) in assay [5]; 69.5% (active) in assay [6]. Further, the inhibition in assay [7] is 63.6% (active); in assay [8], 73% (active).
As for `N=c1c2c(n(Cc3ccc(Cl)c(Cl)c3)c3c1CCC3)CCCC2`, the inhibition in assay [1] is 44.7% (active); in assay [2], 74.8% (active); in assay [3], 62.8% (active); in assay [4] it was 74.8% (active); in assay [5], 61.2% (active); in assay [6] it was 109% (active). The inhibition in assay [7] is 84.6% (active); in assay [8] it was 90.7% (active).
Regarding `Cc1cc2c(=Cc3ccc(N(C)C)cc3)c3ccccc3n2[n+]1C`, the inhibition was 44.8% (active) in assay [1]; 74.8% (active) in assay [2]; 23.9% (inactive) in assay [3]; 74.5% (active) in assay [4]; 76.2% (active) in assay [5]; 108% (active) in assay [6]. The results for the inhibition in assay [7] and in assay [8] were 89.4% (active) and 93.4% (active), respectively.
Regarding `CC(NC(=O)Nc1nnc(C(F)(F)F)s1)(C(F)(F)F)C(F)(F)F`, the inhibition in assay [1] is 52.9% (active); in assay [2] it was 72% (active); in assay [3], 37.6% (inactive); in assay [4], 79.1% (active); in assay [5] it was 74.9% (active); in assay [6], 99.7% (active). The inhibition was 89.4% (active) in assay [7] and 93% (active) in assay [8].
As for `O=C(CSc1nc2sc3c(c2c(=O)n1-c1ccccc1)CCCC3)NCc1ccco1`, the inhibition in assay [1] is 7.86% (inactive); in assay [2] it was -11.9% (inactive); in assay [3], 4.53% (inactive); in assay [4], -16.3% (inactive); in assay [5] it was 8.53% (inactive); in assay [6], 15.3% (inactive). Further, the inhibition in assay [7] was 10.7% (inactive); in assay [8] it was 3.41% (inactive).
As to `O=C(c1ccccc1)c1nn(-c2ccc(Cl)cc2)c(=O)cc1C(F)(F)F`, the inhibition in assay [1] is 65.3% (active); in assay [2] it was 62.6% (active); in assay [3], 21.8% (inactive); in assay [4], 51.2% (active); in assay [5], 73.3% (active); in assay [6], 72.6% (active). In addition, the inhibition in assay [7] was 70% (active); in assay [8] it was 74.8% (active).
In the case of `CN(C)CC1CCC/C(=C\c2ccc(OC(=O)c3ccc(Cl)cc3)cc2)C1=O` (centres undefined), the inhibition in assay [1] was 50.4% (active); in assay [2] it was 60.2% (active); in assay [3], 29.9% (inactive); in assay [4] it was 58.1% (active); in assay [5], 70.8% (active); in assay [6] it was 89.9% (active). Further, the inhibition was 76.4% (active) in assay [7] and 69.3% (active) in assay [8].
For `CC(C)=CC(O)C/C(C)=C/COc1ccc2ccc(=O)oc2c1` (centres undefined), the inhibition in assay [1] is 17.4% (inactive); in assay [2], 38.5% (active); in assay [3], 0.43% (inactive); in assay [4], 40.6% (active); in assay [5], -4.64% (inactive); in assay [6], 31.5% (inactive). The inhibition is 29.2% (inactive) in assay [7] and -10.8% (inactive) in assay [8].
`CCN(CC)c1ccc(C(NC(=O)C(C)C)c2ccc3cccnc3c2O)cc1` (centres undefined): the inhibition is 55.9% (active) in assay [1]; 56% (active) in assay [2]; 78.3% (active) in assay [3]; 66.5% (active) in assay [4]; 86.3% (active) in assay [5]; 103% (active) in assay [6]. The values for the inhibition in assay [7] and in assay [8] were 90% (active) and 84.9% (active), respectively.
Consider `CC1CC(C)C[N+](=C2C=C(N3CCCC3)CC(C)(C)C2)C1` (centres undefined), for which the inhibition in assay [1] is 26.9% (inactive); in assay [2], 66.7% (active); in assay [3], 28.9% (inactive); in assay [4], 71.5% (active); in assay [5], 38.9% (active); in assay [6], 110% (active). The inhibition in assay [7] is 79.1% (active); in assay [8], 91.2% (active).
Regarding `Cc1nc2cc(NCc3nc4ccccc4n3Cc3ccccc3)ccc2n1C`, the inhibition in assay [1] is -99.3% (inactive); in assay [2], -51.2% (inactive); in assay [3], -116% (inactive); in assay [4], -72.9% (inactive); in assay [5] it was -136% (inactive); in assay [6] it was -185% (inactive). Moreover, the inhibition in assay [7] was -209% (inactive); in assay [8], -111% (inactive).
For the compound `CCCCC(=O)NC(c1ccc(Cl)cc1)c1ccc2cccnc2c1O` (centres undefined), the inhibition is 66.9% (active) in assay [1]; 62.4% (active) in assay [2]; 51.3% (active) in assay [3]; 62.2% (active) in assay [4]; 67.9% (active) in assay [5]; 87.8% (active) in assay [6]. The inhibition in assay [7] was 86.1% (active); in assay [8], 69.1% (active).
With `CCC(=O)Nc1cccc(C(=O)/C=C/c2cc(Br)ccc2OC)c1`, the inhibition is 70.8% (active) in assay [1]; 62.1% (active) in assay [2]; 60.6% (active) in assay [3]; 59.4% (active) in assay [4]; 81.2% (active) in assay [5]; 105% (active) in assay [6]. Moreover, the results for the inhibition in assay [7] and in assay [8] were 94.1% (active) and 82.9% (active), respectively.
Take `OCCCNc1cc(-c2ccnc(Nc3cccc(Cl)c3)n2)ccn1`: the inhibition was 95.9% (active) in assay [1]; 97.1% (active) in assay [2]; 84.5% (active) in assay [3]; 96.3% (active) in assay [4]; 89.9% (active) in assay [5]; 108% (active) in assay [6]. Moreover, the inhibition was 96.5% (active) in assay [7] and 97.9% (active) in assay [8].
For `Cc1ccnc2c1ccc1c(C)ccnc12`, the inhibition is 86.2% (active) in assay [1]; 54.3% (active) in assay [2]; 73.3% (active) in assay [3]; 61.9% (active) in assay [4]; 88.8% (active) in assay [5]; 108% (active) in assay [6]. Further, the inhibition in assay [7] is 87% (active); in assay [8], 65.1% (active).
`CN(C)c1ccc(/C=C/c2ccc3ccccc3n2)cc1`: the inhibition was 33.3% (inactive) in assay [1]; 29% (inactive) in assay [2]; 0.35% (inactive) in assay [3]; 14.3% (inactive) in assay [4]; 55.6% (active) in assay [5]; 59.3% (active) in assay [6]. Besides, the results for the inhibition in assay [7] and in assay [8] were 72.4% (active) and 29.4% (inactive), respectively.
